{"source": "PubChem BioAssay (NCI)", "note": "This is part of a sample that, as a whole, favours compounds with a hit. Of some 83,000 tested, about 20% had one in any assay.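 Cells were grown in 96-well plates and exposed to the test compound at a single concentration for 48 hours; results are reported as percent growth, with values below 10 considered active.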 Values without a mark were called inactive. The source made the active and inactive calls.", "data": [{"tested_on": "SF-539 CNS", "experiment": "NCI-60 one-dose screen, 48 h (100 = growth as untreated, 0 = no growth, -100 = all killed)", "conditions": "10 µM unless noted", "values": [{"smiles": "O=NN(Cc1cccnc1)C(=O)NC1CCCCC1", "growth": "96.2%"}, {"smiles": "FC(F)(F)c1cccc(CNC2CCN(CCc3ccccc3)CC2)c1", "growth": "93.5%"}, {"smiles": "COc1ccc(CCN2C(=O)/C(=C/c3ccc(C4Oc5ccccc5C5CC(c6cccc(OC)c6)=NN54)cc3)SC2=S)cc1", "note": "(stereo not drawn)", "growth": "95.4%"}, {"smiles": "COc1cc(-c2c3c(cn2S(=O)(=O)c2ccccc2)-c2nc(N)sc2CC3)cc(OC)c1OC", "growth": "-31.8% (active)"}, {"smiles": "CCC1=C[C@@H]2CN(C1)Cc1c([nH]c3ccccc13)[C@@](C(=O)OC)(c1cc3c(cc1OC)N(C)[C@H]1[C@@](O)(C(=O)OC)[C@H](OC(C)=O)[C@]4(CC)[C@@H]5C[C@@H]5CN5CC[C@]31[C@@H]54)C2", "growth": "-17.5% (active)"}, {"smiles": "O=C(O)CCCN1C(=O)C2C3CCC(C3)C2C1=O", "note": "(stereo not drawn)", "growth": "103%"}, {"smiles": "CCOC(=O)CSc1c(-c2ccccc2)c2cc(Cl)ccc2[nH]c1=O", "growth": "107%"}, {"smiles": "COc1ccc(C2C3=C(COC3=O)N(CCO)c3cc4c(cc32)CCC4)cc1", "note": "(stereo not drawn)", "growth": "57.2%"}, {"smiles": "Cc1c(C(=O)OCCO)cc(-c2ccc(Cl)cc2)n1-c1ccc(Cl)cc1Cl", "growth": "77.5%"}, {"smiles": "NC1C(N)C(N)C1N", "note": "(stereo not drawn)", "growth": "100%"}, {"smiles": "Oc1[nH]c2ccccc2c1N=Nc1nnc2n1N=C(c1ccccc1)CS2", "growth": "82.6%"}, {"smiles": "O=NN(C(=O)NC1CCC(C(=O)O)CC1)C1CCC(C(=O)O)CC1", "note": "(stereo not drawn)", "growth": "103%"}, {"smiles": "Nc1ccc(-c2nn3c(CCC(=O)c4nc5ncccc5[nH]4)nnc3s2)c(O)c1", "growth": "89.1%"}, {"smiles": "CCOc1ccc2c(c1)CN(Cc1ccc(Cl)cc1)CO2", "growth": "1.31% (active)"}, {"smiles": "CCN(CC)CCCNc1ccnc2cc3ccccc3cc12", "growth": "30.8%"}, {"smiles": "Cc1ccc2cccc(Oc3ccc(Nc4ncnc5onc(-c6ccccc6)c45)cc3)c2n1", "growth": "79.8%"}, {"smiles": "CCCc1c(C)c2sc(=O)[nH]c2[nH]c1=O", "growth": "96.7%"}, {"smiles": "CC(C)[C@H](NC(=O)Cn1cc(C(=O)O)nn1)C(=O)O", "growth": "105%"}, {"smiles": "CC1CCCCN1CCCNC(=O)c1ccc2c(c1)sc1nc(-c3ccc(F)cc3)cn12", "note": "(stereo not drawn)", "growth": "98.6%"}, {"smiles": "CN(C)c1ccc(/C=C/c2ccnc3c(O)cccc23)cc1", "growth": "2.91% (active)"}, {"smiles": "NC(=O)CSc1nc(-c2ccc(F)cc2)cc(-c2ccco2)n1", "growth": "110%"}, {"smiles": "Clc1ccc(COc2ccc(Nc3ncnc4onc(-c5ccccc5)c34)cc2)cc1", "growth": "97%"}, {"smiles": "O=S1(=O)N(Cc2ccccc2)[C@@H](Cc2ccccc2)C2O[C@H]2[C@H](Cc2ccccc2)N1Cc1ccccc1", "note": "(stereo partly drawn)", "growth": "38.6%"}, {"smiles": "COc1cc(/C=C2\\CN(C)C/C(=C\\c3cc(CN4CCCC4)c(O)c(OC)c3)C2=O)cc(CN2CCCC2)c1O", "growth": "68.2%"}, {"smiles": "COc1cc(/C=C2\\CN(S(=O)(=O)c3ccccc3)C/C(=C\\c3cc(CN4CCCC4)c(O)c(OC)c3)C2=O)cc(CN2CCCC2)c1O", "growth": "-46.6% (active)"}, {"smiles": "COc1ccc(-c2nc(N3CCN(C(=O)C4CCCCC4)CC3)c3c4c(sc3n2)CCCC4)cc1", "growth": "-1.73% (active)"}, {"smiles": "Nc1cccc(Nc2cc(S(=O)(=O)O)c(N)c3c2C(=O)c2ccccc2C3=O)c1", "growth": "101%"}, {"smiles": "CCCCNc1nc(NC(C)(C)C)nc(NC(C)(C)C)n1", "growth": "51%"}, {"smiles": "COc1ccc(OC)c(NC(=O)/C(C#N)=C/c2ccco2)c1", "growth": "94.7%"}, {"smiles": "O=c1oc2ccc(Br)cc2c(=O)n1-c1ccc(Cl)cc1F", "growth": "4.14% (active)"}, {"smiles": "COc1ccc(C2=NN(/C=C3\\SC(=O)NC3=Nc3ccc(F)cc3)C(c3ccc(F)cc3)C2)cc1", "note": "(stereo not drawn)", "growth": "106%"}, {"smiles": "Nc1no[n+]([O-])c1-c1nnc2c(n1)-c1ccccc1C2=O", "growth": "81.8%"}, {"smiles": "C=CCN1C(=O)/C(=c2\\sc3n(c2=O)NC2C(N=3)N(CC)C(=O)N2CC)c2ccccc21", "note": "(stereo not drawn)", "growth": "-5.16% (active)"}, {"smiles": "O=C1/C(=C/c2ccc(O)cc2)COc2ccc(O)cc21", "growth": "98.1%"}, {"smiles": "COc1cc(/C=C/C(=O)c2c(C)nc3ccccc3c2/C=C/c2ccccc2)cc(OC)c1OC", "growth": "1.35% (active)"}, {"smiles": "O=c1oc2ccc(F)cc2c(=O)n1-c1ccc(Cl)cc1F", "growth": "4.31% (active)"}, {"smiles": "CC1(C)CC2(C)OC2C2(C1)N=NC(=Nc1ccccc1)O2", "note": "(stereo not drawn)", "growth": "83.7%"}, {"smiles": "CCN1C(=O)N(CC)C2Nn3c(s/c(=C4\\C(=O)N(C(C)C)c5ccccc54)c3=O)=NC21", "note": "(stereo not drawn)", "growth": "11.5%"}, {"smiles": "O=c1c(-c2nc3ccccc3[nH]2)cc2ccccc2n1Cc1cn(Cc2ccc(F)cc2)nn1", "growth": "-55.9% (active)"}]}, {"tested_on": "UACC-257 melanoma", "experiment": "NCI-60 one-dose screen, 48 h (100 = growth as untreated, 0 = no growth, -100 = all killed)", "conditions": "10 µM unless noted", "values": [{"smiles": "O=NN(Cc1cccnc1)C(=O)NC1CCCCC1", "growth": "92.5%"}, {"smiles": "FC(F)(F)c1cccc(CNC2CCN(CCc3ccccc3)CC2)c1", "growth": "87%"}, {"smiles": "COc1ccc(CCN2C(=O)/C(=C/c3ccc(C4Oc5ccccc5C5CC(c6cccc(OC)c6)=NN54)cc3)SC2=S)cc1", "note": "(stereo not drawn)", "growth": "101%"}, {"smiles": "COc1cc(-c2c3c(cn2S(=O)(=O)c2ccccc2)-c2nc(N)sc2CC3)cc(OC)c1OC", "growth": "74%"}, {"smiles": "CCC1=C[C@@H]2CN(C1)Cc1c([nH]c3ccccc13)[C@@](C(=O)OC)(c1cc3c(cc1OC)N(C)[C@H]1[C@@](O)(C(=O)OC)[C@H](OC(C)=O)[C@]4(CC)[C@@H]5C[C@@H]5CN5CC[C@]31[C@@H]54)C2", "growth": "32.8%"}, {"smiles": "O=C(O)CCCN1C(=O)C2C3CCC(C3)C2C1=O", "note": "(stereo not drawn)", "growth": "111%"}, {"smiles": "CCOC(=O)CSc1c(-c2ccccc2)c2cc(Cl)ccc2[nH]c1=O", "growth": "120%"}, {"smiles": "COc1ccc(C2C3=C(COC3=O)N(CCO)c3cc4c(cc32)CCC4)cc1", "note": "(stereo not drawn)", "growth": "57.1%"}, {"smiles": "Cc1c(C(=O)OCCO)cc(-c2ccc(Cl)cc2)n1-c1ccc(Cl)cc1Cl", "growth": "82%"}, {"smiles": "NC1C(N)C(N)C1N", "note": "(stereo not drawn)", "growth": "101%"}, {"smiles": "Oc1[nH]c2ccccc2c1N=Nc1nnc2n1N=C(c1ccccc1)CS2", "growth": "79.6%"}, {"smiles": "O=NN(C(=O)NC1CCC(C(=O)O)CC1)C1CCC(C(=O)O)CC1", "note": "(stereo not drawn)", "growth": "96.7%"}, {"smiles": "Nc1ccc(-c2nn3c(CCC(=O)c4nc5ncccc5[nH]4)nnc3s2)c(O)c1", "growth": "101%"}, {"smiles": "CCOc1ccc2c(c1)CN(Cc1ccc(Cl)cc1)CO2", "growth": "70.9%"}, {"smiles": "CCN(CC)CCCNc1ccnc2cc3ccccc3cc12", "growth": "75.5%"}, {"smiles": "Cc1ccc2cccc(Oc3ccc(Nc4ncnc5onc(-c6ccccc6)c45)cc3)c2n1", "growth": "89%"}, {"smiles": "CCCc1c(C)c2sc(=O)[nH]c2[nH]c1=O", "growth": "103%"}, {"smiles": "CC(C)[C@H](NC(=O)Cn1cc(C(=O)O)nn1)C(=O)O", "growth": "99.6%"}, {"smiles": "CC1CCCCN1CCCNC(=O)c1ccc2c(c1)sc1nc(-c3ccc(F)cc3)cn12", "note": "(stereo not drawn)", "growth": "124%"}, {"smiles": "CN(C)c1ccc(/C=C/c2ccnc3c(O)cccc23)cc1", "growth": "-15.5% (active)"}, {"smiles": "NC(=O)CSc1nc(-c2ccc(F)cc2)cc(-c2ccco2)n1", "growth": "109%"}, {"smiles": "Clc1ccc(COc2ccc(Nc3ncnc4onc(-c5ccccc5)c34)cc2)cc1", "growth": "85.6%"}, {"smiles": "O=S1(=O)N(Cc2ccccc2)[C@@H](Cc2ccccc2)C2O[C@H]2[C@H](Cc2ccccc2)N1Cc1ccccc1", "note": "(stereo partly drawn)", "growth": "39.1%"}, {"smiles": "COc1cc(/C=C2\\CN(C)C/C(=C\\c3cc(CN4CCCC4)c(O)c(OC)c3)C2=O)cc(CN2CCCC2)c1O", "growth": "93.7%"}, {"smiles": "COc1cc(/C=C2\\CN(S(=O)(=O)c3ccccc3)C/C(=C\\c3cc(CN4CCCC4)c(O)c(OC)c3)C2=O)cc(CN2CCCC2)c1O", "growth": "40.1%"}, {"smiles": "COc1ccc(-c2nc(N3CCN(C(=O)C4CCCCC4)CC3)c3c4c(sc3n2)CCCC4)cc1", "growth": "63.5%"}, {"smiles": "Nc1cccc(Nc2cc(S(=O)(=O)O)c(N)c3c2C(=O)c2ccccc2C3=O)c1", "growth": "97%"}, {"smiles": "CCCCNc1nc(NC(C)(C)C)nc(NC(C)(C)C)n1", "growth": "81%"}, {"smiles": "COc1ccc(OC)c(NC(=O)/C(C#N)=C/c2ccco2)c1", "growth": "90.7%"}, {"smiles": "O=c1oc2ccc(Br)cc2c(=O)n1-c1ccc(Cl)cc1F", "growth": "-10.6% (active)"}, {"smiles": "COc1ccc(C2=NN(/C=C3\\SC(=O)NC3=Nc3ccc(F)cc3)C(c3ccc(F)cc3)C2)cc1", "note": "(stereo not drawn)", "growth": "103%"}, {"smiles": "Nc1no[n+]([O-])c1-c1nnc2c(n1)-c1ccccc1C2=O", "growth": "-11.9% (active)"}, {"smiles": "C=CCN1C(=O)/C(=c2\\sc3n(c2=O)NC2C(N=3)N(CC)C(=O)N2CC)c2ccccc21", "note": "(stereo not drawn)", "growth": "82.4%"}, {"smiles": "O=C1/C(=C/c2ccc(O)cc2)COc2ccc(O)cc21", "growth": "104%"}, {"smiles": "COc1cc(/C=C/C(=O)c2c(C)nc3ccccc3c2/C=C/c2ccccc2)cc(OC)c1OC", "growth": "42.1%"}, {"smiles": "O=c1oc2ccc(F)cc2c(=O)n1-c1ccc(Cl)cc1F", "growth": "-17.4% (active)"}, {"smiles": "CC1(C)CC2(C)OC2C2(C1)N=NC(=Nc1ccccc1)O2", "note": "(stereo not drawn)", "growth": "64.2%"}, {"smiles": "CCN1C(=O)N(CC)C2Nn3c(s/c(=C4\\C(=O)N(C(C)C)c5ccccc54)c3=O)=NC21", "note": "(stereo not drawn)", "growth": "28.9%"}, {"smiles": "O=c1c(-c2nc3ccccc3[nH]2)cc2ccccc2n1Cc1cn(Cc2ccc(F)cc2)nn1", "growth": "49.9%"}]}]}
